Screening results as filed in PubChem.
Most compounds without a hit are left out; they make up all but 7.4% or so of the library.
Rab9 promoter act: activators of Rab9 promoter; AID 485297; Potency, µM (top dose mostly 9.22 µM), inactives show top-dose activation, negative = inhibition, hits mostly activators; actives 2.8% (n = 320,000); Huh7 Rab9 promoter-luciferase reporter, luminescence, 24 h; also: % of control where 0% means no effect; nearly all actives have a fitted effect of over 60% in size
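Steps: seed 1500 Huh7 Rab9-luc cells per well, rest 2 h at 37 °C; add compound in DMSO; incubate 24 h; add luciferase reagent, 10 min ambient; read luminescence.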
SMN2 splice enh: increases expression of the SMN2 splice variant. HEK293 SMN2-luciferase splicing reporter, luminescence, 30-36 h. Potency, µM (titrated, usually from 46.1 µM), for inactives: at the highest dose activity change, positive = activation, actives largely listed as activators. actives 2.8% (n = 210,000). AID 1458; also: % of control where 0% means no effect; nearly all actives have a fitted effect of over 55% in size
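qHTS luciferase splicing reporter: luminescence rises when SMN2 exon 7 is included in transfected HEK293 cells. Compound exposure lasted 30-36 h at 37C, with 4.5 mM final sodium butyrate as control, followed by a ONE-Glo read.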
FLuc modulator: firefly luciferase modulation, counter-screen for miR-21 project. Potency, µM (doses to about 57.5 µM), without a hit: at the highest dose activity change, negative = inhibition, most hits filed as inhibitors. P08659. AID 588342. purified FLuc, Km substrates, luminescence inhibition. actives 6.9% (n = 360,000);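 also: plate controls were vehicle for no effect and reference inhibitor for full effect; nearly all actives have a fitted effect of over 55% in size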
Target sequence (P08659 whole entry, looked up): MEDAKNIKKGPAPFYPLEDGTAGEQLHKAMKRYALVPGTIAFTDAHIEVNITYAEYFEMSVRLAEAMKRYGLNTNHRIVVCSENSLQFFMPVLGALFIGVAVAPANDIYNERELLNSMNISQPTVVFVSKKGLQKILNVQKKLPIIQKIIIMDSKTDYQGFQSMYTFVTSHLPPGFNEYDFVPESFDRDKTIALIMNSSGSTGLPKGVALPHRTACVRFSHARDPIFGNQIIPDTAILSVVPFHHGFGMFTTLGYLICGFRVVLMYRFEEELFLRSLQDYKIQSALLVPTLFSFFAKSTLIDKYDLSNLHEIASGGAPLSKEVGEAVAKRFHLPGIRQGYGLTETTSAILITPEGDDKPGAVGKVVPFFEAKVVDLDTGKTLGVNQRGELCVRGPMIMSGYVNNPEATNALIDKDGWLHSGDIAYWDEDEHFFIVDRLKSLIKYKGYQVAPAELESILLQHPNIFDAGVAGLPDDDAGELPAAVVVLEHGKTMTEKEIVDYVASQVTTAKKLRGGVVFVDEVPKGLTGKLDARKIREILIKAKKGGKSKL
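Purified P. pyralis luciferase (10nM final) with 10uM D-luciferin and 10uM ATP (Km levels) in 50mM Tris acetate pH 7.5, 10mM Mg acetate, 0.01% Tween-20, 0.05% BSA; qHTS 6-point titration, ~60 µM downward; luminescence read.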
NPC1 prom act: activates the NPC1 promoter. Huh7 NPC1 promoter luciferase reporter, 24 h. Potency, µM (doses to about 9.22 µM), for inactives: at the highest dose activation, most hits filed as activators. actives 2.4% (n = 320,000). AID 485313; also: % of control where 0% means no effect; nearly all actives have a fitted effect of over 60% in size
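Compounds in DMSO were transferred onto Huh7 NPC1-luciferase reporter cells pre-incubated 2 h; after 24 h at 37 °C, Amplite reagent was dispensed and luminescence recorded 10 min later.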
ELG1 genotoxic: inducers of genotoxicity in HEK293T ELG1-luciferase cells | HEK293T ELG1-luciferase reporter, luminescence, 16 h | Potency, µM (highest dose often 46 µM), for inactives: at the highest dose activity change, positive = activation, usual class: activators | actives 1.3% (n = 330,000); also: % of control where 0% means no effect; nearly all actives have a fitted effect of over 60% in size
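ELG1-luciferase HEK293T cells, 2,000/well; compound pinned in; 16 hr, 37 °C, 5% CO2; ONE-Glo, 30 min RT; luminescence on CCD imager.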
Starred values were filed as active, the others as inactive; ? = inconclusive; . = no result given; [ ] = another dose, or the depositor's remark. Calls follow the shape of the dose curve; as a rule, active = well fitted curve in the direction sought with a large enough effect; inconclusive = small, poorly fitted or top-dose-only effect, or another doubt; inactive = no such curve, though single readings can be large; an effect the other way counts as inactive or inconclusive. Potency is read from the fitted curve at half-maximal effect.

SMILES	Rab9 promoter act	SMN2 splice enh	FLuc modulator	NPC1 prom act	ELG1 genotoxic
CCOC(=O)CNC(=O)c1ccc(SCC)cc1	?	.	19µM*	?	?
O=[N+]([O-])c1cc(Cl)ccc1NCCNS(=O)(=O)c1ccccc1	-3.3%	-19.7%	26.9µM*	1.5%	1.2%
CCOC(=O)C1CCN(c2ncnc3c(C)csc23)CC1	?	.	10.7µM*	24.6%	?
CC(=O)Nc1ccc(-c2csc(Nc3ccccn3)n2)cc1	0.447µM*	.	?	0.501µM*	?
COC(=O)c1sc(NC(=O)c2cc(-c3ccccc3)nc3ccccc23)c(C#N)c1C	-29.5%	-91.3%	?	-32.9%	-3.2%
Cc1ccc(S(=O)(=O)N2CCN(C(=O)c3ccccc3OCc3c(C)noc3C)CC2)cc1	2.3%	.	11.1%	-2.7%	4.9%
Cc1ccc(CNC(=O)Nc2ccccc2)n1C	25.6%	.	19µM*	16.9%	7.8%
C=CCn1c(=O)c2ccccc2n2c(SCc3nc4ccccc4s3)nnc12	?	-25.6%	12µM*	4.7%	?
CCOC(=O)C1CCN(C2=NC(=O)/C(=C/c3ccccc3OC)S2)CC1	-1.0%	.	?	8.5%	0.2%
O=C(N/N=C/c1ccc(Cl)cc1)c1ccc2c(c1)OCO2	25.8%	.	3.38µM*	7.8%	?
Cc1ccc(NC(=O)c2cc3ccccc3o2)cc1Cl	3.16µM*	.	3.38µM*	3.98µM*	?
COc1ccc(-c2cnnc(N/N=C/c3ccc(O)c(O)c3)n2)cc1	-9.4%	?	2.69µM*	-12.8%	11.7%
O=C(Cn1cnc([N+](=O)[O-])c1)c1ccc(F)cc1	-0.8%	.	0.9%	0.3%	-0.3%
Cn1c(CNc2ccccc2)nc2ccccc21	3.16µM*	17.8µM*	19µM*	3.98µM*	?
CC(C)CN(c1ccccc1)S(=O)(=O)c1nnc(NC(=O)C(C)C)s1	-4.2%	.	1.1%	-1.9%	1.1%
Cc1ccc(NC(=O)c2ccc(NC(=O)c3ccccc3)cc2)cc1C	?	.	26.9µM*	?	?
CCOC(=O)c1c(NC(=O)c2cc(C)oc2C)sc(C(=O)Nc2ccc(Cl)cc2)c1C	29.0%	-2.0%	16.9µM*	23.4%	14.5%
CCOc1ccc(NC(=O)Cn2sc3nc(C)cc(C)c3c2=O)cc1	-1.9%	.	?	-2.2%	-0.6%
CCC(=O)NC(c1cccs1)c1cc(Br)c2cccnc2c1O (stereo unspecified)	-41.5%	.	0.1%	-36.9%	.
Cc1cccc(C(=O)NNC(=O)c2ccccc2C)c1	4.7%	11.7%	?	6.4%	6.1%
Brc1ccc(-c2cn3cccnc3n2)cc1	2.24µM*	7.94µM*	8.49µM*	?	2.91µM*
O=C(NCc1ccccc1)c1cccc(COc2ccc(Cl)cc2)c1	2.82µM*	6.31µM*	16.9µM*	1.78µM*	?
COc1cccc(OC)c1C(=O)Nc1ccc(S(=O)(=O)N2CCCCC2)cc1	-1.1%	.	-2.3%	-0.9%	-2.8%
COc1cccc(NC(=O)CC(=O)Nc2ccc3nc4n(c(=O)c3c2)CCCCC4)c1	.	-2.7%	-18.4%	.	.
Cc1cc(Cl)ccc1N(CC(=O)NCCSCc1ccco1)S(C)(=O)=O	-8.5%	.	-2.2%	-7.5%	-0.1%
SMILES	Rab9 promoter act	SMN2 splice enh	FLuc modulator	NPC1 prom act	ELG1 genotoxic
Cc1sc(NC(=O)c2ccco2)c(CN2CCN(c3ccc(F)cc3)CC2)c1C	0.0%	-20.5%	?	0.3%	-2.8%
CC(Sc1nnc(-c2ccccc2)c(-c2ccccc2)n1)C(=O)N1CCc2ccccc21 (stereo unspecified)	-4.7%	.	4.0%	-2.5%	0.0%
Clc1ccc(/C=C/c2nc3ccccc3[nH]2)cc1	0.199µM*	0.794µM*	0.0757µM*	0.1µM*	0.581µM*
CCc1cc(C(=O)NNC(=S)NC2CCCCC2)cs1	3.55µM*	.	-11.0%	3.55µM*	-3.8%
COCCn1c(SCC(=O)NC(C)c2ccccc2)nc2ccccc21 (stereo unspecified)	0.9%	.	-3.0%	-2.0%	-1.9%
Cc1[nH]n(-c2ccccc2)c(=O)c1/C=N\NC(=O)C1COc2ccccc2O1 (stereo unspecified)	?	-56.4%	1.9µM*	?	?
O=C(Cc1csc(NC(=O)Nc2cccc(Cl)c2)n1)NCc1cccnc1	13.9%	.	6.75µM*	11.2%	-8.3%
O=C(c1ccco1)N1CCN(c2ncccn2)CC1	10.5%	11.0%	-0.6%	-2.0%	7.3%
COCCN1C(=O)C(=O)/C(=C(/O)c2ccc(S(=O)(=O)N3CCCCC3)cc2)C1c1ccc(O)c(OC)c1 (stereo unspecified)	-0.1%	.	3.8%	-0.4%	-0.4%
CCCNC(=S)NNC(=O)c1cc(-c2cccnc2)nc2ccccc12	-8.9%	.	19µM*	-1.3%	-2.1%
O=C(CCCN1C(=O)/C(=C/c2ccccc2Cl)SC1=S)NNC(=O)c1cccnc1	-11.3%	.	13.5µM*	-11.8%	-4.5%
Cc1cccc(N2CCN(c3nc4ccccc4c4nnc(C)n34)CC2)c1C	.	11.1%	1.6%	.	.
Cc1cccc(N(CC(=O)Nc2ccc(Br)cc2)S(C)(=O)=O)c1C	.	.	-15.3%	.	.
CC1(C)C(O)C=C[C@@]2(C)C1CC(=O)O[C@@]1(C)C3=CC(=O)OC(c4ccoc4)[C@]3(C)CCC21 (stereo partly specified)	.	-40.6%	.	.	.
CC(C)C[C@@H](N)C(=O)O	.	1.2%	.	.	.
O=C1c2ccccc2[C@@H]2C[C@@H](O)[C@H](Nc3cccc(Cl)n3)CCN12	.	.	.	.	-7.6%
O=C(c1ccccc1)c1ccc(OC(=O)N2CCOCC2)cc1	16.1%	-16.4%	-14.1%	13.4%	2.5%
COc1cc(/C=C2\SC(=S)NC2=O)ccc1OS(=O)(=O)c1ccccc1	-3.3%	-43.7%	?	-4.1%	-7.8%
COC(=O)c1ccc2c(c1)SC1=C(CCCC1=O)N2	-2.0%[1.84 µM]	-18.1%	19µM*	20.2%	20.6µM*
Nc1c(-c2n[nH]c(=S)n2-c2ccc(Cl)cc2Cl)cnn1-c1ccccc1	-2.1%	.	1.7%	-2.3%	0.2%
COc1ccc(/C(C)=N/NC(=O)c2cc(-c3cccnc3)nc3ccccc23)cc1	-1.6%	14.5%	0.1%	-2.2%	18.9%
COc1ccc(CNC(=O)CCS(=O)(=O)c2ccc3c(c2)CC(C)N3C(=O)C2CC2)cc1 (stereo unspecified)	0.5%	.	-6.4%	-1.1%	1.1%
Cc1nc2ccc(NC(=O)Cc3cccs3)cc2s1	2.51µM*	?	7.57µM*	3.98µM*	?
COc1ccc(Oc2ncc3nc(C)c(=O)n(Cc4ccc(F)cc4)c3n2)cc1	.	-48.9%	.	.	.
Cc1ccc(C(=O)NCCc2csc(-c3cccc(F)c3)n2)cc1C	.	.	19µM*	.	.
COc1cc(C2Nc3cccc4cccc(c34)N2)ccc1OC(C)=O	14.7%	0.1%	12µM*	-0.3%	3.7%
CCN(CC)C(=O)Nc1cnc2ccccc2c1	?	-4.1%	?	10.2%	6.8%
CCCOc1cccc(-c2cc(C(=O)N/N=C/c3cccnc3)c3ccccc3n2)c1	-4.2%	.	7.57µM*	2.3%	-15.1%
